Experiment [1] is described as follows: antimalarial activity against Dd2 strain (AID 2302;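 active = growth inhibition above 50% at the single 2 µM test dose, taken to imply half-maximal potency below 2 µM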;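 note: 0% = DMSO untreated growth and 100% = chloroquine plus artemisinin killed control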). The conditions noted are these: P. falciparum Dd2 in RBCs, LDH growth readout, 72 h; at 2 µM; stronger effect = higher value.
The nature of experiment [2]: human hepatoma cell viability loss – ATP luminescence, cytotoxicity control for P. falciparum antimalarial project, primary screen (AID 2303;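 active = inhibition above 50%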;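 note: 0% = DMSO wells and 100% = digitonin-killed cells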). The conditions noted are these: HepG2 viability, 24-48 h, at 10 µM, stronger effect = higher value.
Experiment [3] has as its target L-lactate dehydrogenase (Plasmodium falciparum (isolate CDC / Honduras)) (UniProt Q27743). Briefly: PfLDH activity inhibition – cell lysate, 3D7 strain, counter-screen for P. falciparum growth inhibition project (AID 2304).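 Note: 0% = vehicle and 100% = reference inhibitor.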 The conditions noted are these: P. falciparum 3D7 crude extract, LDH APAD/NBT absorbance; at 2 µM; stronger effect = higher value.
Experiment [4] is described as follows: inhibition of 3D7 malaria parasite growth – strain 3D7 (AID 2306).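 Note: 0% = DMSO wells and 100% = chloroquine plus artemisinin control wells.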 The note with it: P. falciparum 3D7 erythrocytic growth, LDH absorbance, 72 h; at 2 µM; stronger effect = higher value.
Experiment [5] addresses Calcium-dependent protein kinase 1 (Plasmodium falciparum (isolate 3D7)) (UniProt P62344). Briefly: PfCDPK1 kinase inhibitors, biochemical, TCAMS library (AID 1159585; cut-off not given, nearly all actives have IC50 up to about 0.98 µM;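 note: inhibitors leave more ATP so luminescence rises with inhibition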). The conditions noted are these: recombinant PfCDPK1, Kinase-Glo ATP depletion luminescence. On the technique in general: In Kinase-Glo more light means more ATP remaining.
In experiment [6] the target is Plasmodium falciparum protein kinase 6 (PK6, PF3D7_1337100) (UniProt Q8IDW1). Briefly: PfPK6 kinase inhibitors, biochemical, TCAMS library (AID 1159586). The note with it: recombinant PfPK6, Kinase-Glo ATP depletion luminescence.
Experiment [7] has as its target Protein kinase 7 (PK7), Plasmodium falciparum 3D7 (PF3D7_0213400) (UniProt Q7YTF7). Briefly: inhibition of Plasmodium PK7 catalytic activity – biochemical, TCAMS antimalarial set, Kinase-Glo luminescence (AID 1159587). The note with it: recombinant PfPK7, Kinase-Glo ATP depletion luminescence.
In experiment [8] the target is Calcium-dependent protein kinase 4 (Plasmodium falciparum (isolate 3D7)) (UniProt Q8IBS5). Briefly: PfCDPK4 kinase inhibitors, biochemical, TCAMS library (AID 1159588; cut-off not given, nearly all actives have IC50 up to about 0.91 µM). The conditions noted are these: recombinant PfCDPK4, Kinase-Glo ATP depletion luminescence.

A number with no mark means an inactive call. For some assays here: Entries with a potency or affinity are not part of this list. Active and inactive are the calls of the source. Unless noted, the rule behind the calls is not given here.

The source of these data is PubChem BioAssay.

Sequence of L-lactate dehydrogenase (Plasmodium falciparum (isolate CDC / Honduras)) (Q27743 whole entry, looked up): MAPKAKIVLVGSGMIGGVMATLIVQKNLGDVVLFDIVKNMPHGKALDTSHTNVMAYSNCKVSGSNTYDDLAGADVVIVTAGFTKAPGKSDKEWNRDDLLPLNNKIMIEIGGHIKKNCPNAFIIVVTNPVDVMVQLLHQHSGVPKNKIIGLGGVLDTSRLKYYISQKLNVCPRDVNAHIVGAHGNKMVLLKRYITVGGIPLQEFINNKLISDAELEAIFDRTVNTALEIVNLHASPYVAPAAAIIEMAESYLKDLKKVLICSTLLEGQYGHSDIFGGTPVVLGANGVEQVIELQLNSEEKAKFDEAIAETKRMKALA
Sequence of Protein kinase 7 (PK7), Plasmodium falciparum 3D7 (PF3D7_0213400) (Q7YTF7 1-343): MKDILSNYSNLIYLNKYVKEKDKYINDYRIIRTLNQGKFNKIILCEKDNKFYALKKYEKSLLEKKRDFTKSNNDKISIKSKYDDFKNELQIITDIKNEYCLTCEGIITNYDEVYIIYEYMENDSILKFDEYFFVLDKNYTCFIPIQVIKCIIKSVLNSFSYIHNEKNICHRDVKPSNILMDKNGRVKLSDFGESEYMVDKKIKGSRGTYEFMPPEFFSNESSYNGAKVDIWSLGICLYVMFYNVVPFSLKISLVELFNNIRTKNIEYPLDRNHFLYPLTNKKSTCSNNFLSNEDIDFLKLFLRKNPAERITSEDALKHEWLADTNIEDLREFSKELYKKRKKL
Sequence of Calcium-dependent protein kinase 4 (Plasmodium falciparum (isolate 3D7)) (Q8IBS5 whole entry, looked up): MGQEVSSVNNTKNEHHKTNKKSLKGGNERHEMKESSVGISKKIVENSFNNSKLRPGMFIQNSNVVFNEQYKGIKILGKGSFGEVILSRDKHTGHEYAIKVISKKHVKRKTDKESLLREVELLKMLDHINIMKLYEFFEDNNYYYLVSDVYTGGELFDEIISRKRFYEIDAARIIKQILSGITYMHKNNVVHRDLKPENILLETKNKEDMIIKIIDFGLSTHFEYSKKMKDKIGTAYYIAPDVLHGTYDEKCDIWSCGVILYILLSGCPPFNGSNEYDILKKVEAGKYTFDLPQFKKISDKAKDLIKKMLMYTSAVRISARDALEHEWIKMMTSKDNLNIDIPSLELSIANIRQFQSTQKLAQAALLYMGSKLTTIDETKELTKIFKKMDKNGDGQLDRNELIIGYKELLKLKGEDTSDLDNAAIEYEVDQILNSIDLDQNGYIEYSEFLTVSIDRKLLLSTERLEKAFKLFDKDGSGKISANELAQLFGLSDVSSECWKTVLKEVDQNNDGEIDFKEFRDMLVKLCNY
Sequence of Plasmodium falciparum protein kinase 6 (PK6, PF3D7_1337100) (Q8IDW1 1-305): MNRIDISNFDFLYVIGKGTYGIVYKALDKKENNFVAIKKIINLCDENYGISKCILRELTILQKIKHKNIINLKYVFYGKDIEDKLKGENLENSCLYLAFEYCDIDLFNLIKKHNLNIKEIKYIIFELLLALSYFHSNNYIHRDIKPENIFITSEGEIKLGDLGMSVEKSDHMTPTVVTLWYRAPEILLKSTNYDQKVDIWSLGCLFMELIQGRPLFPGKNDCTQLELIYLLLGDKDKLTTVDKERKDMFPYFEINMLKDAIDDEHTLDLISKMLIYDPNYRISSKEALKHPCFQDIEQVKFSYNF
Sequence of Calcium-dependent protein kinase 1 (Plasmodium falciparum (isolate 3D7)) (P62344 whole entry, looked up): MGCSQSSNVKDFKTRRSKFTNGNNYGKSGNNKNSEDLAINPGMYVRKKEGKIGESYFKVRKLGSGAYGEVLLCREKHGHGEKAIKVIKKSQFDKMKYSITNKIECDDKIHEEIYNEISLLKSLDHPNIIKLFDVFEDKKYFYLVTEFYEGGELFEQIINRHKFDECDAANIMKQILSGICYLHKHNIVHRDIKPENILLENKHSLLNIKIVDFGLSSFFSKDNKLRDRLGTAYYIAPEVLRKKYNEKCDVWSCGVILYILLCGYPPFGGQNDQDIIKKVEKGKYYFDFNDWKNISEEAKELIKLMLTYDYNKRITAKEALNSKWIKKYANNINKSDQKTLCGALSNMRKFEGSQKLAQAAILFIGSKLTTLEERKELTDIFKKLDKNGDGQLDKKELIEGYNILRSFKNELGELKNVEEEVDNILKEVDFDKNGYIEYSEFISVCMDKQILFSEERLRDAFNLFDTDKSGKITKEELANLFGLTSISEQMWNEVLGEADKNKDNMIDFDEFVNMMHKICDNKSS

As a reminder, the inhibition is the relative decrease from the control value, in per cent. For the molecule `Cc1cc2c(NC(=O)NC3CCN(CCc4cccc(Cl)c4)CC3)cccc2cn1`, the results for the growth inhibition in experiment [1] and in experiment [4] were 27% and 100% (active), respectively. Besides, the inhibition is 12% in experiment [2] and -5% in experiment [3]. Moreover, the result in experiment [5], in experiment [6], in experiment [7] and in experiment [8] was inactive.
As for `COc1cc2nc(Nc3ccc4c(ccn4Cc4ccccc4)c3)nc(Nc3ccc4c(ccn4Cc4ccccc4)c3)c2cc1OC`, the growth inhibition in experiment [1] was 80% (active); in experiment [4], 89% (active). Moreover, the inhibition in experiment [2] was -6%; in experiment [3], 2%. The result in experiment [5], in experiment [6], in experiment [7] and in experiment [8] was inactive.
As to `Cc1ccccc1C1CCN(C2CCC(NC(=O)C3=Cc4cc(Cl)ccc4OC3)CC2)CC1` (configuration not stated), the growth inhibition in experiment [1] was 99% (active); in experiment [4] it was 100% (active). The inhibition in experiment [2] was 51% (active); in experiment [3] it was 0%. The result in experiment [5], in experiment [6], in experiment [7] and in experiment [8] was inactive.
In the case of `Cc1cc2nc(-c3cccc(C(=O)NC4CCN(Cc5ccccc5)CC4)c3)[nH]c2cc1C`, the figures for the growth inhibition in experiment [1] and in experiment [4] were 13% and 101% (active), respectively. Moreover, the results for the inhibition in experiment [2] and in experiment [3] were 32% and 2%, respectively. For the same molecule, the outcome in experiment [5], in experiment [6], in experiment [7] and in experiment [8] was inactive.
As for `COCCOc1nc(N)nc2ncc(Cc3cc(OC)ccc3OC)c(C)c12`, the results for the growth inhibition in experiment [1] and in experiment [4] were 0% and 96% (active), respectively. Also, the values for the inhibition in experiment [2] and in experiment [3] were 61% (active) and -5%, respectively. Besides, the outcome in experiment [5], in experiment [6], in experiment [7] and in experiment [8] was inactive.
As to `CN1CCC(N2CCN(CCOc3cc(NC(=O)/C=C/c4ccccc4Cl)ccc3Br)CC2)CC1`, the growth inhibition is 99% (active) in experiment [1] and 101% (active) in experiment [4]. For the same molecule, the values for the inhibition in experiment [2] and in experiment [3] were 36% and -1%, respectively. Also, the outcome in experiment [5], in experiment [6], in experiment [7] and in experiment [8] was inactive.
Turning to `CCCN1CC[C@@H](CCCc2ccnc3ccc(O)cc23)[C@@H](CC)C1`, the growth inhibition in experiment [1] is 14%; in experiment [4], 93% (active). The values for the inhibition in experiment [2] and in experiment [3] were 10% and -2%, respectively. The result in experiment [5], in experiment [6], in experiment [7] and in experiment [8] was inactive.
For `COc1ccc(Nc2nccc(N3CCC(NC(=O)c4cccc(C#N)c4)C3)n2)cc1` (configuration not stated), the growth inhibition in experiment [1] is 93% (active); in experiment [4], 92% (active). The inhibition was 6% in experiment [2] and -3% in experiment [3]. Besides, the outcome in experiment [5], in experiment [6], in experiment [7] and in experiment [8] was inactive.
Consider `COc1ccc(OCC(=O)Nc2cc(-c3nc4ccccc4[nH]3)ccc2Cl)cc1`, for which the growth inhibition in experiment [1] is 33%; in experiment [4] it was 94% (active). Also, the inhibition in experiment [2] is 18%; in experiment [3] it was -4%. For the same molecule, the outcome in experiment [5], in experiment [6], in experiment [7] and in experiment [8] was inactive.
In the case of `CCCCN(CCCC)C(=NCCCCCCN=C(NC(N)=NCc1ccc(Cl)c(Cl)c1)N(CCCC)CCCC)NC(N)=NCc1ccc(Cl)c(Cl)c1`, the growth inhibition in experiment [1] was 96% (active); in experiment [4] it was 100% (active). Further, the inhibition was 9% in experiment [2] and -7% in experiment [3]. The result in experiment [5], in experiment [6], in experiment [7] and in experiment [8] was inactive.
In the case of `CCCCN(C)CC#Cc1ccc(-c2ccc3[nH]c(C)c(Br)c(=O)c3c2)cn1`, the results for the growth inhibition in experiment [1] and in experiment [4] were 93% (active) and 98% (active), respectively. Moreover, the inhibition was 3% in experiment [2] and -3% in experiment [3]. Further, the result in experiment [5], in experiment [6], in experiment [7] and in experiment [8] was inactive.
As to `O=C(Nc1ccc(Cl)c(C(F)(F)F)c1)c1ccc(Cl)c([N+](=O)[O-])c1`, the growth inhibition is 18% in experiment [1] and 87% (active) in experiment [4]. Besides, the figures for the inhibition in experiment [2] and in experiment [3] were 20% and -2%, respectively. The outcome in experiment [5], in experiment [6], in experiment [7] and in experiment [8] was inactive.
Regarding `COC(=O)c1cccc(CNCc2ccc(-c3ccc(-c4nc5c(C)cccc5[nH]4)cc3)cc2)c1`, the figures for the growth inhibition in experiment [1] and in experiment [4] were 86% (active) and 102% (active), respectively. Further, the inhibition is 17% in experiment [2] and 3% in experiment [3]. For the same molecule, the outcome in experiment [5], in experiment [6], in experiment [7] and in experiment [8] was inactive.
With `COc1ccc(NC(=O)/C=C/c2ccccc2Cl)cc1OCCN1CCC(c2nc3ccccc3[nH]2)CC1`, the growth inhibition in experiment [1] was 16%; in experiment [4], 92% (active). The figures for the inhibition in experiment [2] and in experiment [3] were 35% and -6%, respectively. For the same molecule, the result in experiment [5], in experiment [6], in experiment [7] and in experiment [8] was inactive.
In the case of `CN(C)CC(=O)Nc1ccc(-c2ccc3ccnc(N)c3c2)cc1`, the growth inhibition was 99% (active) in experiment [1] and 101% (active) in experiment [4]. The inhibition in experiment [2] was 69% (active); in experiment [3], 2%. In addition, the result in experiment [5], in experiment [6], in experiment [7] and in experiment [8] was inactive.
`CC1(CCc2ccccc2)N=C(Nc2ccc(Cl)cc2)N=C(N)C1c1ccc(Cl)c(Cl)c1` (configuration not stated): the growth inhibition in experiment [1] was 98% (active); in experiment [4], 102% (active). Besides, the inhibition in experiment [2] was 81% (active); in experiment [3], -6%. Besides, the outcome in experiment [5], in experiment [6], in experiment [7] and in experiment [8] was inactive.
Turning to `Cc1ccccc1NC(=S)NC1CCN(CCCCCNC(=O)/C=C/c2ccc(Cl)c(Cl)c2)CC1`, the growth inhibition was 7% in experiment [1] and 99% (active) in experiment [4]. Further, the inhibition was 14% in experiment [2] and 2% in experiment [3]. The outcome in experiment [5], in experiment [6], in experiment [7] and in experiment [8] was inactive.
Take `CCN(CC)CCOc1ccc(C(O)(C#CC(O)(c2ccccc2)c2ccc(OCCN(CC)CC)cc2)c2ccccc2)cc1` (configuration not stated): the growth inhibition in experiment [1] and in experiment [4] was 99% (active) throughout. The figures for the inhibition in experiment [2] and in experiment [3] were 81% (active) and 4%, respectively. For the same molecule, the outcome in experiment [5], in experiment [6], in experiment [7] and in experiment [8] was inactive.
Consider `CC1N=C(N)N=C(N)N1OCc1ccccc1` (configuration not stated), for which the figures for the growth inhibition in experiment [1] and in experiment [4] were 72% (active) and 94% (active), respectively. Moreover, the figures for the inhibition in experiment [2] and in experiment [3] were 62% (active) and 7%, respectively. The outcome in experiment [5], in experiment [6], in experiment [7] and in experiment [8] was inactive.
